# Test results: paper PMC7862700, “An all-to-all approach to the identification of sequence-specific readers for epigenetic DNA modifications on cytosine”
# How the values were obtained:
# Assay in all cases: DAPPL (digital affinity profiling via proximity ligation, sequencing); 10 mM Tris-HCl pH 7.5, 50 mM NaCl, 1 mM DTT, 4% glycerol, room temperature, 30 min; GST-TFs on glutathione beads, 16-mer random dsDNA library, 0.1% formaldehyde crosslink after washing; high values mean tight binding
# Conditions in all cases: protein: recombinant; tags: N-terminal GST; dsDNA, one strand shown
# FLI1 = target: T1, FLI1 (Homo sapiens, UniProt Q01543 1-452)
# T1 sequence: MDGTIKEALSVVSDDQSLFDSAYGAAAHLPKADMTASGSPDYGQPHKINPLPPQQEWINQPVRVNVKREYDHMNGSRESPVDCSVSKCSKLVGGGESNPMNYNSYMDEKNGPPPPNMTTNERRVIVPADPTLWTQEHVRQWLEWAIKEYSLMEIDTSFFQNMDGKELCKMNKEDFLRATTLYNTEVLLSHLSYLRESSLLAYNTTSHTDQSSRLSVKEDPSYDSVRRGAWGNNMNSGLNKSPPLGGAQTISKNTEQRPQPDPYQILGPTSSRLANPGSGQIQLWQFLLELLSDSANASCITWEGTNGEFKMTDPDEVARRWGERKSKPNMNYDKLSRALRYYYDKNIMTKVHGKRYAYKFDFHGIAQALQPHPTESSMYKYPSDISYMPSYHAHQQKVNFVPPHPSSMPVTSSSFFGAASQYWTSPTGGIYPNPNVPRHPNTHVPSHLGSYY
# Summary of the method: (§1)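 Binding signal is defined as a hexamer's read frequency for one factor over its frequency for the tag-only sample. To obtain reads, GST-fused human transcription factors were expressed in yeast, captured on glutathione beads, barcoded with DNA and pooled with that sample. Pools met 200 nmole of a 16-mer random double-stranded DNA library in Tris/NaCl/DTT/glycerol buffer for 30 min at room temperature before washing, 0.1% formaldehyde crosslinking, proximity ligation (BsaI/T4 ligase, 1 h, 37 °C), PCR and Illumina NextSeq500 sequencing.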
# GABPA = target: T2, GABPA (Homo sapiens, UniProt Q06546 1-454)
# T2 sequence: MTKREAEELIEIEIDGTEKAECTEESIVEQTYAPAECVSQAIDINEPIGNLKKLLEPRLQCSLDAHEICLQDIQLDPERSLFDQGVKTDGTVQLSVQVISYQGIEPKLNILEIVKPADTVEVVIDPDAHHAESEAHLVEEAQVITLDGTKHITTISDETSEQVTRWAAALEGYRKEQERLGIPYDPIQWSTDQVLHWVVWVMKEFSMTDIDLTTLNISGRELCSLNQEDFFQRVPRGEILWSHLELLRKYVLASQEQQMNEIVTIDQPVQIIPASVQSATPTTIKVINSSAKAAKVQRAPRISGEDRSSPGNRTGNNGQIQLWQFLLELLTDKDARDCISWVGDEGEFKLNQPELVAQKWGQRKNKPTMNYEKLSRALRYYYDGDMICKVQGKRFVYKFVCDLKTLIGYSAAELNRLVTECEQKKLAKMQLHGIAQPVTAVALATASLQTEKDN
# Summary of the method: as §1
# ELF1 = ELF1 (Homo sapiens, UniProt P32519 1-619)
# Summary of the method: as §1
# EHF = target: T3, EHF (Homo sapiens, UniProt Q9NZC4 1-300)
# T3 sequence: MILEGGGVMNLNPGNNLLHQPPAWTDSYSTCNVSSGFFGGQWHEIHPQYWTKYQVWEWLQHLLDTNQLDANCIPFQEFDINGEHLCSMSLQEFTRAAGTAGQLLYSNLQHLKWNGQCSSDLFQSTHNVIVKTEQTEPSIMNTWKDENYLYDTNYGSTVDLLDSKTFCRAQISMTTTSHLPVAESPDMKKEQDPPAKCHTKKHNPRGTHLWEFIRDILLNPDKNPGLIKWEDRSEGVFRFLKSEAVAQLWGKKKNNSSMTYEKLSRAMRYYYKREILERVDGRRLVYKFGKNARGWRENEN
# Summary of the method: as §1
# SPIB = SPIB (Homo sapiens, UniProt Q01892 1-262)
# Summary of the method: as §1
# ELK3 = target: T4, ELK3 (Homo sapiens, UniProt P41970 1-407)
# T4 sequence: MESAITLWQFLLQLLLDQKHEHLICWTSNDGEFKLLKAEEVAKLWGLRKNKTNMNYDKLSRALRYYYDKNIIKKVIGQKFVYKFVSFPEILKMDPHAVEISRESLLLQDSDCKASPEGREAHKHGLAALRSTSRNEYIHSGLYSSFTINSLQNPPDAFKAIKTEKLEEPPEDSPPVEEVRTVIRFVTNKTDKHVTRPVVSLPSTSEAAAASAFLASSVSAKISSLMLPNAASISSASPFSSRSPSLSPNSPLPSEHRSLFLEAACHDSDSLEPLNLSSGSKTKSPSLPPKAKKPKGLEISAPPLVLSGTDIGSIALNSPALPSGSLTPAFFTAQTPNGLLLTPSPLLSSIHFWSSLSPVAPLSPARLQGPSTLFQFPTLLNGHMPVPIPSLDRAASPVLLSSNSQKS
# Summary of the method: as §1
# ETV5 = ETV5 (Homo sapiens, UniProt P41161 1-510)
# Summary of the method: as §1
# SPIC = target: T5, SPIC (Homo sapiens, UniProt Q8N5J4 1-248)
# T5 sequence: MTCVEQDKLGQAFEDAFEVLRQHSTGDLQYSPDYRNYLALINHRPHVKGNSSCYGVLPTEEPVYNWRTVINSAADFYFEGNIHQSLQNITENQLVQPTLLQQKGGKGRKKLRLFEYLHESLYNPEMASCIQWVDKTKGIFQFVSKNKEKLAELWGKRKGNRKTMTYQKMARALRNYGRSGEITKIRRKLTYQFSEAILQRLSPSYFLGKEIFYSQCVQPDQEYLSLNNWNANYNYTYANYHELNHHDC
# Summary of the method: as §1
# ELF4 = ELF4 (Homo sapiens, UniProt Q99607 1-663)
# Summary of the method: as §1
# ERF = target: T6, ERF (Homo sapiens, UniProt P50548 1-548)
# T6 sequence: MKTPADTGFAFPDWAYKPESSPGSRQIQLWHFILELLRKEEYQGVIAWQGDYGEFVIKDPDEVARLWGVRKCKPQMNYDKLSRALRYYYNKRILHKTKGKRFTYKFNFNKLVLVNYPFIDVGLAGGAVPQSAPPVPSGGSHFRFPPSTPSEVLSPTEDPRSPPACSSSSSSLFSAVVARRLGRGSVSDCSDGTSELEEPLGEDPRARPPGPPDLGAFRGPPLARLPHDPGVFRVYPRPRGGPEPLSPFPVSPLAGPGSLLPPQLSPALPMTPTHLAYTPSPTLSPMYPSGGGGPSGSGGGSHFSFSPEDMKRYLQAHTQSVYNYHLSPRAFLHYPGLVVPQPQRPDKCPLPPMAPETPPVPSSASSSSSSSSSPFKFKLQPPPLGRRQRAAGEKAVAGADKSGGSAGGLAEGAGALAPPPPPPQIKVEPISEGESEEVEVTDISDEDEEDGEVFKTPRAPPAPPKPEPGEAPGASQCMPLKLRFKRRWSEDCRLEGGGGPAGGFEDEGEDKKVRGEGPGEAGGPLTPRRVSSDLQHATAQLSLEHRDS
# Summary of the method: as §1
# ETS2 = target: T7, ETS2 (Homo sapiens, UniProt P15036 1-469)
# T7 sequence: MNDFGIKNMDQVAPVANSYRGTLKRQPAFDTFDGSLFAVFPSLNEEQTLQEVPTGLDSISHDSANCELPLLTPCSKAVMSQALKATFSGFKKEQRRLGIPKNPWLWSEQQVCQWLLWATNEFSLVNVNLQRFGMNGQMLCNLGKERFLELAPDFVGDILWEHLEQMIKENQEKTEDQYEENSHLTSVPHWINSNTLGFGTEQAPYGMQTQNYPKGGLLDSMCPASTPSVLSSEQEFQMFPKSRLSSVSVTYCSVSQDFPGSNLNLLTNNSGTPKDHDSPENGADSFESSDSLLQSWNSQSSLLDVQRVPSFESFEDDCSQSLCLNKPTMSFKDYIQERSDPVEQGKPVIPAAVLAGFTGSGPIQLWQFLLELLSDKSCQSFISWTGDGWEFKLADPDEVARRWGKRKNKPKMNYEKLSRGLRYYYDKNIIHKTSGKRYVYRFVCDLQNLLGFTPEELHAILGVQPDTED
# Summary of the method: as §1
# SPDEF = target: T8, SPDEF (Homo sapiens, UniProt O95238 1-335)
# T8 sequence: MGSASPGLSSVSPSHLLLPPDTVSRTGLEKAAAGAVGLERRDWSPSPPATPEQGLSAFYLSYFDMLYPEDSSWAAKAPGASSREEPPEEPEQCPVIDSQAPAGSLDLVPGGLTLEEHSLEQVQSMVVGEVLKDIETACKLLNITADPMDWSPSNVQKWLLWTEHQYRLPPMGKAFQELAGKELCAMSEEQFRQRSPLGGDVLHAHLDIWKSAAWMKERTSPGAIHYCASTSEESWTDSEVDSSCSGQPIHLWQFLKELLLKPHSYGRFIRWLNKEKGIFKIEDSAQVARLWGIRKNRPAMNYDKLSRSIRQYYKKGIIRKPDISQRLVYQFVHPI
# Summary of the method: as §1
# ETV6 = ETV6 (Homo sapiens, UniProt P41212 1-452)
# Summary of the method: as §1
# Chain of ETV6 (P41212 whole entry): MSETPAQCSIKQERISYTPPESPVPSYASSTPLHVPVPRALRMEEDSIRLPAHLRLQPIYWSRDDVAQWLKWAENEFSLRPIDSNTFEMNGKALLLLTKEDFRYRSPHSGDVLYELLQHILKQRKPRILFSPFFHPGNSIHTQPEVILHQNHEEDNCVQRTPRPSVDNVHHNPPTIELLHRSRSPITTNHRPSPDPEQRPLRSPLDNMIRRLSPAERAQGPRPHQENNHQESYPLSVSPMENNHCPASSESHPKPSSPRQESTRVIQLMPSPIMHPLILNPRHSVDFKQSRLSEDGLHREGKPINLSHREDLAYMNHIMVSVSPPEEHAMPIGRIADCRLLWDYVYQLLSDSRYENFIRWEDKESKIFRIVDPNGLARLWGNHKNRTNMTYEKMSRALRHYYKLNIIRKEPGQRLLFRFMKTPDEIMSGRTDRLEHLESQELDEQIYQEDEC
# Chain of SPIB (Q01892 whole entry): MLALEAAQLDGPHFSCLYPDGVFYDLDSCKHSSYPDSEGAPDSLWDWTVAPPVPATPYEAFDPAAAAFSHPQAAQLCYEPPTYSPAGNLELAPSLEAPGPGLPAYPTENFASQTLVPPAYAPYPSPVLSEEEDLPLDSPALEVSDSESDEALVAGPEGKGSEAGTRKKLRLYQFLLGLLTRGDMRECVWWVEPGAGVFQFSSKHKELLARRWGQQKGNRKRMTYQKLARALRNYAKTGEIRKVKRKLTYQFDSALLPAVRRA
# Chain of ETV5 (P41161 whole entry): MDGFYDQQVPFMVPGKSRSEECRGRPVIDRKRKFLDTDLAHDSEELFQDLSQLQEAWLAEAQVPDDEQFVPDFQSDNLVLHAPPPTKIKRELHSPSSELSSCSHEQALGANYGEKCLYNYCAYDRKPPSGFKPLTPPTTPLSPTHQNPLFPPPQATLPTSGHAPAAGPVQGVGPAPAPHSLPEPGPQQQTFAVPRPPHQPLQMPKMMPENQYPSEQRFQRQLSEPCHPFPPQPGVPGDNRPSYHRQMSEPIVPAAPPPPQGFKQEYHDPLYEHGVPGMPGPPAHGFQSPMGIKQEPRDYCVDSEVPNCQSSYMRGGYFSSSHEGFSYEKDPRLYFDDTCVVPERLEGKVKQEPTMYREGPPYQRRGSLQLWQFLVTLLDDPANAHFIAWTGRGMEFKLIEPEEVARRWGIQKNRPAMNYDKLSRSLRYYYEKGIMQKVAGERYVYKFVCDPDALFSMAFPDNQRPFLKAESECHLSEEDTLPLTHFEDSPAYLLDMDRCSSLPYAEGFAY
# Chain of ELF1 (P32519 whole entry): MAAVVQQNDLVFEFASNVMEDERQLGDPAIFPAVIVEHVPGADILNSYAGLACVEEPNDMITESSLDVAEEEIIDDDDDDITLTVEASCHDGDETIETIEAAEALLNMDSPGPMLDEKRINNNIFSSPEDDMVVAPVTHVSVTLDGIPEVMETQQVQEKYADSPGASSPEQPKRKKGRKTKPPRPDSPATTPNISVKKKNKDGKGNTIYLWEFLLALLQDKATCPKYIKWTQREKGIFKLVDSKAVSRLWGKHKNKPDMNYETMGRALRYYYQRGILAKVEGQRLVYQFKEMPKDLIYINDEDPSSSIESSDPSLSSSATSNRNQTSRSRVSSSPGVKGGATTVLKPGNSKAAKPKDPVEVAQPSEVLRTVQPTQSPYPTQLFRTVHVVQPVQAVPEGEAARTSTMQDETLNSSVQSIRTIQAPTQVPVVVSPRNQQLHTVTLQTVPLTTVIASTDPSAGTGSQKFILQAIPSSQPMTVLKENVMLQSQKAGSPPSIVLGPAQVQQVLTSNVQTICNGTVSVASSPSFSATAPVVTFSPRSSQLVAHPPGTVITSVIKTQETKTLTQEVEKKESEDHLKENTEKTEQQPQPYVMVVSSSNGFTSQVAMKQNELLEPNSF
# Chain of ELF4 (Q99607 whole entry): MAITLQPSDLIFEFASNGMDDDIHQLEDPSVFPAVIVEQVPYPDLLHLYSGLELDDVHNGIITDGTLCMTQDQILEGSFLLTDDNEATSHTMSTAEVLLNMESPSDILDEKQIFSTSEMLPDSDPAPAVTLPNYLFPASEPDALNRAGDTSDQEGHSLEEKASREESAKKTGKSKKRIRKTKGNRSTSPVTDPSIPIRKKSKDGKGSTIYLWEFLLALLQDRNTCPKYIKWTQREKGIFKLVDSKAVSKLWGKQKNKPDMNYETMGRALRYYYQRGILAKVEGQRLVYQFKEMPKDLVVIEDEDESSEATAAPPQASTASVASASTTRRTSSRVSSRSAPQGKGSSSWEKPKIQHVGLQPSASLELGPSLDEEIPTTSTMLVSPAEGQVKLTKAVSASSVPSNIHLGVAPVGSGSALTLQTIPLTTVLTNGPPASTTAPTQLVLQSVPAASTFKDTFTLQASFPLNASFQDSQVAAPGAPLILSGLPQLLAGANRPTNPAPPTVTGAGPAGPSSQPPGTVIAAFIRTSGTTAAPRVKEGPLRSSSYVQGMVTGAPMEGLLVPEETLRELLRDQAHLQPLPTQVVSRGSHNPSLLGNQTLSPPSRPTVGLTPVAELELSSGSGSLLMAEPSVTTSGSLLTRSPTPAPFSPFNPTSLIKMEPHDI
sequence,measurement,setting,value
ACATAG,binding signal,FLI1,"1.12 fold enrichment (6-mer frequency, TF over GST control)"
same,binding signal,GABPA,"1.03 fold enrichment (6-mer frequency, TF over GST control)"
same,binding signal,ELF1,"1.07 fold enrichment (6-mer frequency, TF over GST control)"
same,binding signal,EHF,"1.07 fold enrichment (6-mer frequency, TF over GST control)"
same,binding signal,SPIB,"1.01 fold enrichment (6-mer frequency, TF over GST control)"
same,binding signal,ELK3,"1.07 fold enrichment (6-mer frequency, TF over GST control)"
same,binding signal,ETV5,"1.08 fold enrichment (6-mer frequency, TF over GST control)"
same,binding signal,SPIC,"1.02 fold enrichment (6-mer frequency, TF over GST control)"
same,binding signal,ELF4,"1.04 fold enrichment (6-mer frequency, TF over GST control)"
same,binding signal,ERF,"1.11 fold enrichment (6-mer frequency, TF over GST control)"
same,binding signal,ETS2,"1.05 fold enrichment (6-mer frequency, TF over GST control)"
same,binding signal,SPDEF,"1 fold enrichment (6-mer frequency, TF over GST control)"
same,binding signal,ETV6,"1.07 fold enrichment (6-mer frequency, TF over GST control)"
